Assay results from PubChem BioAssay (NCATS).
Results filed as inconclusive are left out. Calls of active or inactive are those of the source. Unless noted, calls follow the shape of the dose curve; as a rule, active = well fitted curve in the direction sought with a large enough effect; inconclusive = small, poorly fitted or top-dose-only effect, or another doubt; inactive = no such curve, though single readings can be large; an effect the other way counts as inactive or inconclusive.

Columns and labels:
[1] = qHTS to identify inhibitors of the type 1 interferon - major histocompatibility complex class I in skeletal muscle: primary screen against the NCATS Pharmaceutical Collection (AID 1347407);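 also: luminescence of HiBiT knocked into endogenous HLA-B as interferon-induced MHC class I level; % is scaled to controls: 0 for no effect and ±100 for the full control effect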
Outline: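 Cells were seeded with 4 ng/ml IFN-beta, incubated 1 h, then dosed with compounds over eight 1:5 steps up to 46 uM final. After 24 h at 37 C, HiBiT lytic reagent was added and luminescence read after 10 min lysis in the dark.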

[2] = target: Protein phosphatase 1D (Homo sapiens) (UniProt O15297); test: RapidFire Mass Spectrometry qHTS Assay for Modulators of WT P53-Induced Phosphatase 1 (WIP1) (AID 1347424);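 also: amount of dephosphorylated VEPPL-S-QETFS peptide product formed by WIP1; series mostly up to about 63 µM; plate controls were DMSO wells for no effect and GSK830371 inhibitor control at 10 µM for full effect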
Outline: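 10 nM WIP1 + cpd, 1 h RT; + 2 uM VEPPL-pS-QETFS, 5 min RT; stop 0.5% formic acid; labelled product standard 1 uM; RapidFire MS. Buffer 50 mM Tris pH 7.5, 30 mM MgCl2, 1 mM TCEP.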

[3] = target: Protein phosphatase 1D (Homo sapiens) (UniProt O15297); test: Rhodamine-PBP qHTS Assay for Modulators of WT P53-Induced Phosphatase 1 (WIP1) (AID 1347425); also: % of control where 0% means no effect
Outline: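 Read-out: Rhodamine-PBP fluorescence (ex 525/em 598 nm) for released Pi, read each minute for 11 min after adding 10 uM VEPPL-pS-QETFS; signal taken as f1 minus pre-substrate f0. Enzyme 5 nM WIP1 with 1 hr room-temperature compound preincubation.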

[4] = Primary qHTS for Huh7 cytotoxicity: counterscreen for inhibitors of MERS-S pseudotyped particle cell entry (AID 1479147; calls by dose curve)
[5] = Primary qHTS for Vero E6 cytotoxicity: counterscreen for inhibitors of SARS-S pseudo-typed particle cell entry (AID 1479150; calls by dose curve)
[6] = Primary qHTS for inhibitors of La Crosse Virus (LACV) - induced cell death in SH-SY5Y cells (AID 1508616);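 also: top concentration of the series differs between compounds; 0% = infected DMSO wells and 100% = uninfected DMSO wells; higher means more rescue of cells from virus-induced death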
Outline: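 Luminescent ATP readout (ATPLite 1step, 5 min room temperature) measured rescue from LACV-induced death after 6 days of infection at 0.01 MOI; normalized to infected DMSO wells and uninfected DMSO wells.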

[7] = target: Calcium and integrin-binding protein 1 (Homo sapiens) (UniProt Q99828); test: Primary qHTS for Identification of Calcium Integrin Binding Protein 1 (CIB1) Competitor (AID 1508620);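 also: GST tagged CIB1 binding a fluorescein labelled alphaIIb integrin peptide tracer; top concentration of the series differs between compounds; % is scaled to controls: 0 for no effect and ±100 for the full control effect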
Outline: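 CIB1-GST (1 uM final) and compound incubated 15 min at room temperature before adding FITC-alphaIIb peptide tracer (100 nM final). Competition for binding read by fluorescence polarization (ex 480, em 540) after another 15 min at room temperature.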

[8] = Counterscreen qHTS for small molecule stabilizers of the endoplasmic reticulum resident proteome: GLuc-NoTag assay (AID 1508627);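 also: SH-SY5Y cells given compound then 100 nM thapsigargin to empty ER calcium; series mostly up to about 76 µM; 0% = thapsigargin alone and -100% = DMSO vehicle control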
Outline: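 Luminescence of Gaussia luciferase secreted into the medium (coelenterazine, 0.07x final, unlysed cells) was the read-out. Human SH-SY5Y neuroblastoma cells constitutively secreting untagged GLuc received compound for 19 h, then 100 nM thapsigargin for 4 h.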

[9] = Cell Viability qHTS for small molecule stabilizers of the endoplasmic reticulum resident proteome (AID 1508629); settings: cell viability counter-screen, 100 nM thapsigargin for final 4 h;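 also: human SH-SY5Y neuroblastoma cells carrying the GLuc-SERCaMP reporter; compound exposure about 46 h in total before the viability read; % is scaled to controls: 0 for no effect and ±100 for the full control effect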
[10] = Primary qHTS for inhibitors of MERS-S pseudo-typed particle cell entry (AID 1479149; calls by dose curve; also: nearly all actives have a fitted effect of over 60% in size)
[11] = Confirmatory qHTS for small molecule stabilizers of the endoplasmic reticulum resident proteome: Secreted ER Calcium Modulated Protein (SERCaMP) assay (AID 1508628); also: potency is read from the fitted curve at half-maximal effect; nearly all actives have a fitted effect of over 40% in size
Outline: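 We seeded SH-SY5Y-GLuc-SERCaMP cells, added compounds (three concentrations in the primary run, eleven up to 76.6 uM in confirmation), incubated 16 h, depleted ER calcium with thapsigargin, and read luciferase 4 h later.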

Calcium and integrin-binding protein 1 (Homo sapiens), sequence (Q99828 whole entry, looked up): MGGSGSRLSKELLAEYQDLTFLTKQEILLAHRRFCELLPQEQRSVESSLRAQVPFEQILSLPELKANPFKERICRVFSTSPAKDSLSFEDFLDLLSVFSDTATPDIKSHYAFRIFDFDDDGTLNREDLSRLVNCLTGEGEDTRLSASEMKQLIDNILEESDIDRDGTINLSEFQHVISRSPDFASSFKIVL
Protein phosphatase 1D (Homo sapiens), sequence (O15297 whole entry, looked up): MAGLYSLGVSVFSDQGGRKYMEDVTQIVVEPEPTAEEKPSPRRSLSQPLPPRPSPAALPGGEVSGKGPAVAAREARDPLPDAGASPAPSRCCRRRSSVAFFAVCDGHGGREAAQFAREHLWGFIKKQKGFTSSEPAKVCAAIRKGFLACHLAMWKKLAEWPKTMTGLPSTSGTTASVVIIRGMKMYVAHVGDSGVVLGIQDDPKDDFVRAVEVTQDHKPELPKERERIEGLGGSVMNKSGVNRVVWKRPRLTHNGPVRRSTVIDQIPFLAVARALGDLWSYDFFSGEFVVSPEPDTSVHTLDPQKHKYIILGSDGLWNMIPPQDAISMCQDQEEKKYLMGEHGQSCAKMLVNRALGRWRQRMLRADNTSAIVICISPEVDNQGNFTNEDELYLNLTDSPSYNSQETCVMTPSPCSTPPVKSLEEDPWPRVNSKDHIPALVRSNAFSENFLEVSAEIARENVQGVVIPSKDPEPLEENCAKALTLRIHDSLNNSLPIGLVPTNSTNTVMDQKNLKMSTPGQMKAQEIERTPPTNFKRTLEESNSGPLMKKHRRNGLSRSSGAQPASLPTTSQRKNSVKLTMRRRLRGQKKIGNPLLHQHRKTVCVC

CN1C2CCC(C)(C)C1CC(OC(=O)C(O)(c1cccs1)c1cccs1)C2 (stereo not given)
inactive: Potency [1] | Potency [2] | outcome [3] | Potency [4] | Potency [5] | outcome [6] | Potency [7] | Potency [8] | max response [9] -12.1%

CC(C)(C)OC(=O)c1ncn2c1[C@@H]1CCCN1C(=O)c1c(Br)cccc1-2
inactive: Potency [1] | Potency [2] | outcome [3] | outcome [6] | Potency [7]

CC[C@H]1C[C@H]2[C@@H]3CCC4=CC(=O)CC[C@@H]4[C@H]3CC[C@]2(C)[C@H]1O
inactive: Potency [1] | Potency [2] | outcome [3] | Potency [4] | Potency [5] | outcome [6] | Potency [7]

C=CCOC(Cn1ccnc1)c1ccc(Cl)cc1Cl (stereo not given)
inactive: Potency [1] | Potency [2] | outcome [3] | Potency [4] | Potency [5] | outcome [6] | Potency [7]

CCN(CC)Cc1nccn1-c1ccc([N+](=O)[O-])cc1C(=O)c1ccccc1Cl
inactive: Potency [1] | Potency [2] | outcome [3] | Potency [4] | Potency [10] | Potency [5] | outcome [6] | Potency [7]

C[C@]12C=CC(=O)C=C1CC[C@@H]1[C@@H]2CC[C@@]2(C)[C@H]1CC[C@]2(C)O
inactive: Potency [1] | Potency [2] | outcome [3] | outcome [6] | Potency [7]

CCCN(CCC)CCc1c[nH]c2ccccc12
inactive: Potency [1] | Potency [2] | outcome [3] | outcome [6] | Potency [7]

CCC1(CC)C(=O)NC(=O)NC1=O
inactive: Potency [1] | Potency [2] | outcome [3] | outcome [6]

CCC(=O)C(CCN(C)C)(c1ccccc1)c1ccccc1
inactive: Potency [1] | Potency [2] | outcome [3] | Potency [4] | Potency [5] | Potency [7]

CC[C@H](O)C(C[C@H](C)N(C)C)(c1ccccc1)c1ccccc1
inactive: Potency [1] | Potency [2] | outcome [3] | outcome [6] | Potency [7]
active: Potency [11] 50.1 µM

C[C@]12CC[C@H]3[C@@H](CC=C4C[C@@H](O)CC[C@@]43C)[C@@H]1CC[C@@H]2O
inactive: Potency [1] | Potency [2] | outcome [3] | Potency [7]

ClCc1cccc(Cl)c1
inactive: Potency [1] | Potency [2] | outcome [3] | outcome [6] | Potency [7]

CC1Sc2c(C(=O)O)c(=O)c3cc(F)c(N4CCNCC4)cc3n21 (stereo not given)
inactive: Potency [1] | Potency [2] | outcome [3] | outcome [6] | Potency [7]

COc1cc(CC#N)cc(OC)c1OC
inactive: Potency [1] | Potency [2] | outcome [3] | outcome [6] | Potency [7]

C[C@H](CN1CCOCC1)C(C(=O)N1CCCC1)(c1ccccc1)c1ccccc1
inactive: Potency [1] | Potency [2] | outcome [3] | Potency [7]

CCN(CC)CCOC(=O)C(C)(c1ccccc1)c1ccccc1
inactive: Potency [1] | Potency [2] | outcome [3] | outcome [6] | Potency [7]

CCOC(C(=O)OCCN(C)C)(c1ccccc1)c1ccccc1
inactive: Potency [1] | Potency [2] | outcome [3] | outcome [6] | Potency [7]

COP(=S)(OC)Oc1ccc(Sc2ccc(OP(=S)(OC)OC)cc2)cc1
inactive: Potency [1] | Potency [2] | outcome [3] | outcome [6] | Potency [7]

COc1ccc2[nH]cc(CCN(C(C)C)C(C)C)c2c1
inactive: Potency [1] | Potency [2] | outcome [3] | outcome [6] | Potency [7]

Oc1c(Br)cc(Br)cc1Br
inactive: Potency [1] | Potency [2] | outcome [3] | outcome [6] | Potency [7]

CCNc1nc(Cl)nc(NCC)n1
inactive: Potency [1] | Potency [2] | outcome [3] | outcome [6] | Potency [7]

O=C(O)CCCCCCNC1c2ccccc2CCc2ccccc21
inactive: Potency [1] | Potency [2] | outcome [3] | Potency [7]

COc1cc(C[C@@H](C)N)c(OC)cc1Br
inactive: Potency [1] | Potency [2] | outcome [3] | Potency [7]

C[N+](C)(C)CCOC(=O)C(O)(c1ccccc1)c1ccccc1
inactive: Potency [1] | Potency [2] | outcome [3] | outcome [6] | Potency [7]

O=c1[nH]c2cc(Cl)ccc2n1C1CCNCC1
inactive: Potency [1] | Potency [2] | outcome [3] | outcome [6] | Potency [7]

OC(c1ccccc1)(c1ccccc1)C1CCNCC1
active: Potency [11] 15.8 µM
inactive: Potency [1] | Potency [2] | outcome [3] | outcome [6] | Potency [7] | Potency [8] | max response [9] -6.14%

Nc1ccc(Cl)cc1C(=O)c1ccccc1F
inactive: Potency [1] | Potency [2] | outcome [3] | outcome [6] | Potency [7]

CC(CC(C#N)(c1ccccc1)c1ccccc1)N(C)C (stereo not given)
inactive: Potency [1] | Potency [2] | outcome [3] | outcome [6] | Potency [7]

O=C(CCl)c1ccc(Cl)cc1Cl
inactive: Potency [1] | Potency [2] | outcome [3] | Potency [7]

CN1CCC(N(Cc2ccccc2)c2ccccc2)CC1
inactive: Potency [1] | Potency [2] | outcome [3] | outcome [6] | Potency [7]

CCN1CCCC1CNC(=O)C(O)(c1ccccc1)c1ccccc1 (stereo not given)
inactive: Potency [1] | Potency [2] | outcome [3] | outcome [6] | Potency [7]
